# Shown are actives, neighbours in structure and some others; about 2.4% of the full set was active somewhere.
# Pol kappa inh-1 = DNA polymerase kappa (human) inhibition | Potency, µM (titrated, usually from 107 µM), for inactives: top-dose activity, negative = inhibition, usual class: inhibitors | AID 588579 | actives 0.53% (n = 400,000) | purified Pol kappa, fluorescent DNA synthesis assay, 10 min; note: % is set by controls: 0 for no effect and ±100 for the full control effect
# Target sequence (Q9UBT6 whole entry, looked up): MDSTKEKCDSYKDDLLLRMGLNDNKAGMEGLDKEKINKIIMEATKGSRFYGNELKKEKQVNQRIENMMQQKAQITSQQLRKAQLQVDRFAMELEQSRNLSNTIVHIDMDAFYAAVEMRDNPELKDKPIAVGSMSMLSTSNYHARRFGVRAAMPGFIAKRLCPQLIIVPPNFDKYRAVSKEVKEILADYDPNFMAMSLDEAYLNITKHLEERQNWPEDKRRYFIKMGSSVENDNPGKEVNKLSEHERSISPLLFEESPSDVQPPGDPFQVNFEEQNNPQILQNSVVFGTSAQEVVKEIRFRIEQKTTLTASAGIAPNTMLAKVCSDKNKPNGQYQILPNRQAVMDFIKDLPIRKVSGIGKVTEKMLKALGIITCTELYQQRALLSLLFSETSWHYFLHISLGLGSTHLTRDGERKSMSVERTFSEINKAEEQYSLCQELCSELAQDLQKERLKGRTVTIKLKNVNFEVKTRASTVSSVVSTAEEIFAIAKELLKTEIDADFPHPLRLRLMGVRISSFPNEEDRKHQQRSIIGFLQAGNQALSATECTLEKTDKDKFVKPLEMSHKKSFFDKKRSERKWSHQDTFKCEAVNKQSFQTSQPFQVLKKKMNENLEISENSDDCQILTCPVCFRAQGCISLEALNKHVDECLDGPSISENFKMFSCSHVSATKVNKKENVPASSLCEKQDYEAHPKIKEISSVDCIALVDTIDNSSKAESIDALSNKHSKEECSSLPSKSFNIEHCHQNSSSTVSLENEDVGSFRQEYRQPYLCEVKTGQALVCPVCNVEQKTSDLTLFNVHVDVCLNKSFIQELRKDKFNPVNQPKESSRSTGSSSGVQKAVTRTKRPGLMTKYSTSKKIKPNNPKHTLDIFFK
#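 Kinetic fluorescence readout at 0 and 10 min followed reaction start with substrate at 50 nM final. Beforehand, enzyme (10 nM Pol kappa) stood 15 min with compound at room temperature; buffer-only wells were negative controls.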
# FEN1 inh-1 = human FEN1 inhibition; Potency, µM (titrated, usually from 114 µM), for inactives: at the highest dose activity change, negative = inhibition, most hits filed as inhibitors; Recombinant FEN1 flap cleavage, fluorescence, 15 min; actives 0.35% (n = 390,000); P39748; AID 588795; note: % is set by controls: 0 for no effect and ±100 for the full control effect; nearly all actives have a fitted effect of over 65% in size
#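 Compounds are tested as a concentration series against 10 nM FEN1; after a 15 min room-temperature preincubation, 50 nM substrate starts cleavage, with plate reads at 0 and 15 min. Normalized responses are fitted by a Hill equation.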
# WRN helicase inh-1 = WRN helicase (human) inhibition | WRN helicase unwinding, fluorescent forked duplex, kinetic | Q14191 | Potency, µM (highest dose often 114 µM), inactives show top-dose activity change, negative = inhibition, usual class: inhibitors | actives 0.46% (n = 360,000); note: % is set by controls: 0 for no effect and ±100 for the full control effect; nearly all actives have a fitted effect of over 55% in size
#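 WRN at 20 nM final preincubated with compound 15 min at room temperature; reaction started with 100 nM fluorophore/quencher forked duplex oligonucleotide and 2 mM ATP final. Unwinding followed kinetically by red fluorescence (ex 525, em 598 nm).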
# Pol beta inh = blocks human DNA polymerase beta activity; P06746; Pol beta primer extension/strand displacement, fluorescence kinetic; Potency, µM (highest dose often 114 µM), for inactives: at the highest dose activity change, negative = inhibition, hits mostly inhibitors; actives 1.3% (n = 340,000); note: % is set by controls: 0 for no effect and ±100 for the full control effect
#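 10 nM enzyme + cpd, 15 min RT; start with substrate 50 nM final; read 0 min and after 10 min RT. Corrected, normalized data; 4-parameter Hill curve fit.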
# Pol eta inh-1 = inhibitors of human DNA polymerase eta. Q9Y253. recombinant Pol eta, fluorescent DNA replication assay. Potency, µM (top dose mostly 114 µM), for inactives: at the top dose activity change, negative = inhibition, actives largely listed as inhibitors. actives 1.2% (n = 390,000); note: % is set by controls: 0 for no effect and ±100 for the full control effect
#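 Pol eta at 10 nM preincubated with compounds 15 min at room temperature; reaction started with fluorescent substrate (50 nM final) and read kinetically at 0 and 10 min.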
# POLI inh = blocks human DNA polymerase iota activity; Potency, µM (doses to about 115 µM), without a hit: at the top dose activity, negative = inhibition, most hits filed as inhibitors; Q9UNA4; AID 588590; Pol iota fluorescent replication assay, 10 min; actives 1% (n = 390,000)
#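 Fluorescent replication assay read twice, at 0 min and 10 min after adding 50 nM (final) substrate. Enzyme (10 nM) and compounds were first incubated 15 min at room temperature; enzyme-free buffer wells were negative controls.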
# PGK validate = blocks T. brucei phosphoglycerate kinase. shares compounds with Pol kappa inh-1. TbPGK coupled GAPDH assay, Kinase-Glo luminescence. Potency, µM (titrated, usually from 57.5 µM), inactives show at the highest dose activity change, negative = inhibition, hits mostly inhibitors. actives 79% (n = 500); note: % is set by controls: 0 for no effect and ±100 for the full control effect; nearly all actives have a fitted effect of over 65% in size
# Pol iota confirm = Inhibitors of human DNA polymerase iota, confirmation; shares compounds with Pol kappa inh-1; actives 77% (n = 1,500); Pol iota primer extension, TAMRA/BHQ fluorescence; Potency, µM, actives largely listed as inhibitors
# Pol kappa inh-2 = Pol kappa (human) inhibition, cherry-pick confirmation; shares compounds with Pol eta inh-1; purified Pol-kappa, fluorescent strand-displacement substrate; Potency, µM, actives largely listed as inhibitors; actives 76% (n = 920); AID 720501
# Pol eta inh-2 = confirmation of human DNA polymerase eta inhibitors; shares compounds with Pol eta inh-1; actives 64% (n = 2,600); Pol eta primer extension, TAMRA/BHQ fluorescence, 10 min; Potency, µM, usual class: inhibitors
# FEN1 inh-2 = FEN1 inhibition, cherry-pick retest. AID 720498. actives 79% (n = 880). Potency, µM, usual class: inhibitors. FEN1 flap cleavage, TAMRA/BHQ2 fluorogenic DNA substrate. shares compounds with FEN1 inh-1; note: nearly all actives have a fitted effect of over 60% in size
# WRN helicase inh-2 = confirmation of human WRN helicase inhibitors | shares compounds with WRN helicase inh-1 | WRN helicase DNA unwinding, fluorescence kinetic | Potency, µM (highest dose often 57.1 µM), inactives show at the top dose activity, negative = inhibition, usual class: inhibitors | actives 63% (n = 610) | AID 720497; note: nearly all actives have a fitted effect of over 65% in size
# TO displacement = binds DNA, flagged in WRN inhibitor counterscreen; shares compounds with WRN helicase inh-1; thiazole orange DNA binding displacement, fluorescence; Potency, µM (highest dose often 57.1 µM), inactives show top-dose activity change, negative = inhibition, hits mostly inhibitors; actives 10% (n = 610); AID 720499;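 note: drop in dye fluorescence marks compound binding to DNA; % is set by controls: 0 for no effect and ±100 for the full control effect; nearly all actives have a fitted effect of over 60% in size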
# BLM counter = blocks human BLM helicase in WRN counterscreen; shares compounds with WRN helicase inh-1; actives 60% (n = 610); Potency, µM (top dose mostly 57.1 µM), for the others: at the top dose activity change, negative = inhibition, usual class: inhibitors; AID 720503; Recombinant BLM helicase DNA unwinding, red fluorescence; note: nearly all actives have a fitted effect of over 60% in size
# An asterisk follows results filed as active; ? = inconclusive; nt = not tested or not shown; [ ] = dose if it differs, or a comment. Calls come from the whole dose curve; as a rule, active = well fitted curve in the direction sought with a large enough effect; inconclusive = small, poorly fitted or top-dose-only effect, or another doubt; inactive = no such curve, though single readings can be large; an effect the other way counts as inactive or inconclusive. Potency is the fitted concentration of half-maximal effect.
SMILES,Pol kappa inh-1,FEN1 inh-1,WRN helicase inh-1,Pol beta inh,Pol eta inh-1,POLI inh,Pol iota confirm,Pol eta inh-2,WRN helicase inh-2,TO displacement,BLM counter,others
COc1cc2cncnc2cc1OCCCCC(N)=O,-4%,-14%,nt,nt,nt,-23%,nt,nt,nt,nt,nt,
O=C(Nc1ccc2nc(-c3ccc4nc[nH]c4c3)[nH]c2c1)c1cccs1,35µM*,45µM*,40µM*,4.5µM*,20µM*,1.1µM*,?,?,22µM*,-17%,24µM*,FEN1 inh-2=?
Cc1ccc2c(c1)cc1c(=O)n(Cc3ccccc3Cl)nc(C)n12,6%,0%,nt,19%,-17%,26%,nt,nt,nt,nt,nt,
O=C1CCCC(O)=C1N=Nc1ccc(C(=O)O)cc1,20µM*,45µM*,32µM*,2.8µM*,3.2µM*,6.3µM*,6*,4.8*,7.6µM*,?,12µM*,PGK validate=9.2µM*;FEN1 inh-2=?
Cc1ccc(/C=C/c2nc3sc(C(=O)O)c(C)c3c(=O)[nH]2)cc1[N+](=O)[O-],-7%,2%,?,?,40µM*,1%,30*,?,nt,nt,nt,FEN1 inh-2=76*
O=C(CSc1nc2ccccc2o1)N/N=C/c1ccc(O)c(O)c1,7.1µM*,?,8.9µM*,?,3.5µM*,2.5µM*,17*,12*,2.7µM*,?,1.9µM*,PGK validate=3.3µM*;Pol kappa inh-2=8.4*
COC(=O)c1sc(-c2ccccc2)cc1NC(=O)C1CC1,0%,-12%,-10%,-17%,?,71%,nt,nt,nt,nt,nt,
Cc1cc(C)c2nc3s/c(=C/c4ccccc4)c(=O)n3c2c1,nt,nt,nt,-1%,nt,nt,nt,nt,nt,nt,nt,
Cc1cccc(N=C2NC(=O)/C(=C/C=C/c3ccco3)S2)c1C,14µM*,45µM*,32µM*,2.5µM*,1.8µM*,3.5µM*,67*,27*,15µM*,27µM*,8.6µM*,FEN1 inh-2=76*
COC(=O)c1sccc1S(=O)(=O)N(CC(=O)Nc1cc(C)ccc1C)c1ccc(C)c(C)c1,0%,-15%,nt,17%,-6%,-6%,nt,nt,nt,nt,nt,
O=C(CSc1n[nH]c(=O)[nH]c1=O)Nc1ccc2c(c1)C(=O)c1ccccc1C2=O,-42%,28µM*,32µM*,2.8µM*,8.9µM*,?,27*,19*,8.6µM*,12µM*,4.3µM*,PGK validate=3.3µM*;Pol kappa inh-2=24*
NC(=O)c1ccc(NC(=O)COC(=O)/C=C/c2ccc(Br)o2)cc1,35µM*,-6%,32µM*,nt,2.8µM*,22µM*,42*,67*,?,-11%,17µM*,PGK validate=8.2µM*;Pol kappa inh-2=?
Cc1nn(-c2ccccc2)c2nc(=O)n(-c3ccccc3)cc12,-9%,-4%,?,30%,-4%,?,nt,nt,-17%,0%,-13%,
COCCCNc1nc2cc(OC)c(OC)cc2c2nc(-c3ccccc3)nn12,7%,0%,-4%[57.1 µM],19%,-14%,28%,nt,nt,nt,nt,nt,
CCc1[nH]c(=O)[nH]c1C(C)S(=O)(=O)c1ccc(C)cc1 (stereo not drawn),-5%,-13%,?,1%,-8%,52%,nt,nt,2%,1%,?,
O=C1OC(c2cccs2)=N/C1=C/c1ccc(-c2cccc(C(=O)O)c2)o1,45µM*,40µM*,?,3.5µM*,14µM*,20µM*,38*,27*,19µM*,?,?,
O=S(=O)(c1cnc2ccccc2c1)N1CCN(c2nc(-c3cccs3)nc3ccccc23)CC1,-7%,18%,nt,nt,nt,12%,nt,nt,nt,nt,nt,
COc1ccc(CN2CC[C@H]3C=CC[C@@H](C(=O)Nc4ccc(Cl)cc4Cl)[C@H]3C2=O)cc1OC,-18%,3%,nt,nt,nt,6%,nt,nt,nt,nt,nt,
Cc1ncc(C[n+]2csc(CCOP(=O)(O)OP(=O)(O)O)c2C)c(N)n1,-2%[60.1 µM],nt,nt,nt,nt,nt,nt,nt,nt,nt,nt,
O=C(O)c1ccc(-n2cccc2/C=C2/NC(=O)N(c3ccccc3)C2=O)cc1,22µM*,?,35µM*,?,2.8µM*,3.2µM*,3.4*,5.4*,15µM*,-8%,7.6µM*,PGK validate=5.8µM*
CSc1nc(-c2ccccc2)c(C#N)c(=O)[nH]1,-1%,-1%,6%,10%,-20%,-22%,nt,nt,nt,nt,nt,
C=C1C=C(C(F)F)n2ncc(C(=O)NCCc3ccc(Cl)cc3)c2N1,8%,3%,nt,nt,nt,26%,nt,nt,nt,nt,nt,
O=C(CCN1C(=O)/C(=C/c2ccco2)SC1=S)Nc1ccc(C(=O)O)c(O)c1,20µM*,35µM*,45µM*,?,4.5µM*,4µM*,30*,?,17µM*,-28%,22µM*,Pol kappa inh-2=17*;FEN1 inh-2=85*

# Screens: PubChem, National Center for Advancing Translational Sciences (NCATS)
